# High-throughput results as filed in PubChem BioAssay.
# In the library only some 0.59% were active in any assay of this set; here they are far more common.
# VHR inh abs: VHR1 phosphatase inhibitors, primary screen, biochemical, absorbance, uHTS | recombinant VHR phosphatase, pNPP absorbance | inhibition, % at 13.3 µM | AID 1654, 2009 | 290,000 tested, 0.52% active | Dual specificity protein phosphatase 3 (Homo sapiens), P51452; in the data active means inhibition above about 50%
# Target sequence (P51452 whole entry, looked up): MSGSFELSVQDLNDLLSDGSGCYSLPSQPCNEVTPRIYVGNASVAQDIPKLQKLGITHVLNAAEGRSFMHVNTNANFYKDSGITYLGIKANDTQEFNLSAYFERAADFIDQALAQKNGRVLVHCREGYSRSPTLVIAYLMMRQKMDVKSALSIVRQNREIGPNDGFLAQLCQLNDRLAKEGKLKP
# Mtb UGM inh: M. tuberculosis UGM enzyme inhibitors, primary screen, biochemical, fluorescence polarization, single point; UDP-galactopyranose mutase (Mycobacterium tuberculosis (strain ATCC 25618 / H37Rv)), …; purified UGM, fluorescence polarization probe displacement; inhibition, % at 10 µM; 320,000 tested, 0.06% active; AID 504406, 2011; in the data active means inhibition above about 10%, passing the limit was not always enough; inconclusive means no clear call, values can overlap the other calls
# Mtb hypoxia inh: PubChem AID 1159583 | M. tuberculosis hypoxia-regulated fluorescent reporter, fluorescence | fluorescence inhibition, % (no concentration beside the values) | 300,000 tested, 0.1% active; in the data active means fluorescence inhibition mostly above about 23%, no sharp cut-off; inactive means mostly below about 17%
# Mtb betalactam: beta-lactam sensitization of Mtb H37Rv, H37Rv | M. tuberculosis H37Rv growth with meropenem, percent inhibition | inhibition, % at 25 µM | 330,000 tested, 0.27% active | AID 434955, 2010; call rule not given here;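 further: growth measured after seven days incubation then overnight dye step; 0% = bacteria only wells and 100% = bacteria with antibiotic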
# Rv3671c inh: Rv3671c serine protease inhibitors, primary screen, biochemical, fluorescence polarization, M. tuberculosis H37Rv. P9WHR9. 320,000 tested, 0.048% active. inhibition, % at 5.96 µM. AID 2606, 2010; in the data active means inhibition above about 38%;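 further: extracellular domain of Rv3671c used as enzyme; 0% = enzyme with DMSO and 100% = no enzyme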
# Target sequence (P9WHR9 whole entry, looked up, the tested form may be a part): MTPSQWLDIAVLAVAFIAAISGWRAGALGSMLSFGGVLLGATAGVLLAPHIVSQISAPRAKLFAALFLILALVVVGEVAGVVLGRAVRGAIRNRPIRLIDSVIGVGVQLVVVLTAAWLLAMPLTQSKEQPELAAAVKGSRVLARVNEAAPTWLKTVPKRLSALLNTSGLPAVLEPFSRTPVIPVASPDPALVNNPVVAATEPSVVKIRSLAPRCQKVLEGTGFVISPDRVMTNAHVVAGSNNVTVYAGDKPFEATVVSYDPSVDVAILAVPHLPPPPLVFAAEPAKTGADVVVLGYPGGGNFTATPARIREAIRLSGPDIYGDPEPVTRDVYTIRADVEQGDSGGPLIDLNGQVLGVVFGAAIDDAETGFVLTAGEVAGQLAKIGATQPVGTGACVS
# * marks the source's active call; other numbers are inactive results; i = inactive; ? = inconclusive; . = no result given.
SMILES,VHR inh abs,Mtb UGM inh,Mtb hypoxia inh,Mtb betalactam,Rv3671c inh
O=C(O)c1ccc2c(c1)C(=O)N(c1cccc(-c3nc4ccccc4s3)c1)C2=O,123*,2,.,11,0
Cc1cc(C(=O)CSc2ccc(Cl)cc2)cc(C)c1OC(=S)N(C)C,31,2,6,32,-17
CCCCCCC(=O)Nc1cc2c(C)cc(=O)oc2cc1C,4,-1,.,-9,1
O=C(NCc1ccccc1F)C1CCCN1S(=O)(=O)c1ccc(F)cc1 (stereo unspecified),59*,2,-2,-8,10
O=C(O)CN1C(=O)/C(=C\c2cc(Br)ccc2OCc2ccc(Cl)cc2)SC1=S,57*,2,13,3,.
Cc1ccc(N2CC(C(=O)NC(C)CCc3ccccc3)CC2=O)cc1 (stereo unspecified),53*,1,-2,2,-6
Cc1ccccc1OCCC(=O)NNC(=O)c1ccccc1F,.,-1,33*,3,2
N#C/C(=C\c1ccc(-c2ccccc2)o1)C(=O)Nn1cnnc1,57*,-3,-2,-7,1
CCCc1cc(=O)oc2cc(OCC(=O)NCc3cccs3)ccc12,4,-1,0,-1,-4
CC(=O)Nc1nnc(-c2ccc3c(c2)CCCC3)o1,25,2,-7,74,-2
Cc1sc2nc(SCC(=O)NCc3ccco3)n(C)c(=O)c2c1C,8,3,16,0,6
CC(=O)Nc1c2c(nn1-c1ccccc1C)CSC2,58*,1,12,6,2
CC(C)n1c(NCCO)nc2ccccc21,15,0,0,1,8
COc1ccc(N(CC(=O)NC2CCCC2)C(=O)CCC(=O)Nc2nc(C)cs2)cc1OC,53*,0,-5,2,-2
O=C1NC2(CCCCC2)N=C1c1ccc(Br)cc1,55*,3,-3,1,-3
Cc1ccc(C)c(Cn2nc(-c3ccccc3)ccc2=O)c1,53*,0,11,82,-1
O=C(OCC(=O)C12CC3CC(CC(C3)C1)C2)c1ccc(O)cc1,.,1,5,3,8
Cc1ccc2nc(-c3ccncc3)cc(C(=O)Nc3ccc(F)cc3C)c2c1,19,0,2,-4,-5
Cc1cc(/C=N/O)c(C)n1-c1cccc(Cl)c1,30,0,.,-5,2
Cn1cc(/C=C2\C(=O)NC(=O)N(c3ccccc3)C2=O)c2ccccc21,-15,14*,.,98,-5
CCN(CC)CCCC(C)Nc1c2ccc(Cl)cc2nc2ccc(OC)cc12 (stereo unspecified),21,.,.,.,.
OCCN1CCN(C(=S)c2ccc(Cl)cc2)CC1,-6,1,.,75,-1
Cc1cccc(NC(=O)N2CCCCCC2)c1,15,1,-2,-12,-6
CCN(c1ccccc1)S(=O)(=O)c1ccc(N2CCN(c3ccc(O)cc3)CC2)nc1,.,1,-6,3,0
COc1ccc(C(=O)C2CCCN(C3CSCCSC3)C2)c(OC)c1 (stereo unspecified),57*,-2,.,3,-1
SMILES,VHR inh abs,Mtb UGM inh,Mtb hypoxia inh,Mtb betalactam,Rv3671c inh
Cc1ccc(OCC(=O)Nc2ccccc2N2CCOCC2)c(C)c1,52*,3,8,8,-11
O=C(NC(=S)NNC(=O)c1ccc(Cl)cc1Cl)c1cccnc1,-3,.,-10,94,-11
COc1ccccc1NS(=O)(=O)c1ccc(NN=C(C)C(C)C)c([N+](=O)[O-])c1,.,.,0,.,.
CCOC(=O)c1cnc2ccc(Cl)cc2c1NCCN(C)C,13,20*,.,10,5
Cc1cccc(OCCC(=O)Nc2ccc(C)c(S(=O)(=O)N3CCCCC3)c2)c1,51*,-1,.,-1,-34
CC(/C=C1\SC(=S)N(NC(=O)c2ccc(C)cc2)C1=O)=C\c1ccccc1,20,-3,8,7,-44
COc1ccc(S(=O)(=O)N2CCOCC2)cc1N=Nc1sc(N)nc1-c1ccccc1,56*,1,19,11,-1
COC(=O)c1sccc1NC(=S)N1CCCCC1C (stereo unspecified),16,-2,-8,11,1
NNc1nc(-c2ccccc2)cc(-c2ccc(Br)cc2)n1,1,-1,-1,3,-6
COc1ccc(/C=C/c2nnc(NC(=O)CSc3ccc(C)cc3)s2)cc1,-4,.,2,-5,-1
COc1ccc2cc(C(=O)N3CCc4ccccc43)[nH]c2c1,53*,-1,24,4,-13
CC(=O)c1cccc(NC(=O)NC2CCCCCCC2)c1,19,2,33*,100,0
CCOc1ccc(OCC(=O)OCC(=O)N2CCN(C(=O)c3ccco3)CC2)cc1,.,3,-8,-10,1
COc1cc(C(=O)NNC(=O)CCOc2ccccc2C)cc(OC)c1OC,.,0,5,-4,1
O=C(CCCCCCCCCCC(=O)NCc1cccnc1)NCc1cccnc1,32,-4,8,0,-6
O=C(Nc1ccccc1-c1nc2ccccc2[nH]1)c1ccc(S(=O)(=O)N2CCCCC2)cc1,50*,.,1,.,.
CCOC(=O)C1CCN(S(=O)(=O)c2ccc(-c3ccc(=O)[nH]n3)o2)CC1,51*,2,-5,-12,-2
CCOC(=O)Cc1csc(NC(=S)NC(=O)c2ccc(F)cc2)n1,7,3,.,-4,5
COC(=O)c1ccc(OCC2NCCc3cc(OC)c(OC)cc32)cc1 (stereo unspecified),56*,1,2,?,2
Cc1onc(-c2ccccc2)c1-c1nc2cc(Cl)ccc2c(=O)o1,21,3,.,-5,-6
Nc1nc(CN2CCN(c3ccccc3)CC2)nc(N2CCCc3ccccc32)n1,18,3,-5,92,-4
COc1ccc(CN(CC(=O)NCc2ccc(F)cc2)C(=O)CCC(=O)Nc2cc(C)ccn2)cc1,25,0,-1,4,0
COc1ccc(CCNc2c(C)c(C)nc3ncnn23)cc1,54*,-1,11,-8,8
Cc1ccc(C)c(NC(=S)N2CCCC2)c1,36,0,-8,-7,2
O=C(CCn1cnc2ccccc21)NN=Cc1ccccc1O,.,.,-3,.,.
